Assay outcomes deposited in PubChem BioAssay by National Center for Advancing Translational Sciences (NCATS).
D1 agonist: agonists of human D1 dopamine receptor. hit rate 1% among 360,000. HEK293 T-REx D1 cells, calcium flux, agonist mode. activation, % at 2 µM. AID 504660. P21728; note: 0% is about no effect
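Inducible HEK293 T-REx D1 cells, force-coupled to calcium signalling, were plated at 4000 cells/well with tetracycline and held overnight at 30 C. After no-wash calcium dye loading, compound-evoked calcium rise over 180 s flagged agonists.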
TRHR ag: activates the human TRH receptor | TRHR cells, calcium flux fluo-8, FDSS agonist mode | activation, % at 2 µM | hit rate 0.18% among 360,000 | AID 493084; note: 0% is about no effect
Target sequence (P34981 whole entry, looked up): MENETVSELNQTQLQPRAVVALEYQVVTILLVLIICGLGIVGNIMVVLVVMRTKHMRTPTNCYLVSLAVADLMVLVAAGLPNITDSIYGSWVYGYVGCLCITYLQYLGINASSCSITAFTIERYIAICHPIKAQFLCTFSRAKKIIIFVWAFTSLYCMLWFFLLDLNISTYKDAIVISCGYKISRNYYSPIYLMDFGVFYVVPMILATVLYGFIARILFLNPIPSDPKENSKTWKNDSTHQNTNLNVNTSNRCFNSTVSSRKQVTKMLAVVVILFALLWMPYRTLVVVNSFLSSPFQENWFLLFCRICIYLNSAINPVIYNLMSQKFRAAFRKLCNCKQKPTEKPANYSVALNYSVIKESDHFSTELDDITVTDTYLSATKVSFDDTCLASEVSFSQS
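Read-out: compound-evoked intracellular calcium rise in TRHR cells, fluo-8 dye, kinetic FDSS fluorescence at 1 s/cycle following a 10-cycle baseline. Cells cultured overnight before dye loading (30 min–1.5 h, RT).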
D1 antag: antagonists of human D1 dopamine receptor. hit rate 3.2% among 360,000. activity change, negative = inhibition, % at 10 µM. HEK293 TREx D1 cells, calcium flux, dopamine EC80; hits give low values; in the data active = activity change below about -30%; note: % is set by controls: 0 for no effect and ±100 for the full control effect
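Using tetracycline-induced force-coupled D1 Hek293 cells and a calcium dye, signals were followed for 180 s after compound, then for 180 s after EC80 dopamine, to detect inhibitors.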
TRHR PAM: TRH receptor (human) allosteric enhancement; AID 493056; enhancement, % at 2 µM; hit rate 0.66% among 360,000; TRHR cells, fluo-8 calcium fluorescence, EC20 TRH enhancement; in the data active = enhancement above about 30%; note: 0% is about no effect
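TRHR-expressing cells loaded with fluo-8 calcium dye were read kinetically (ex 480/em 530) during compound addition, then stimulated with an EC20 of TRH (10 nM final). Enhancement of the Gq-mediated intracellular calcium response was scored.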
D1 PAM: potentiators of human D1 dopamine receptor; P21728; HEK293 TREx D1 cells, calcium flux, dopamine EC20 potentiation; potentiation, % at 10 µM; hit rate 0.036% among 360,000; AID 504651; in the data active = potentiation above about 30%; note: 0% is about no effect
* hit, by the source's call; x = no result shown; ! = not confirmed by another sample. Compounds with a hit are over-represented: about 4.7% of the library has one in this group of screens. Cut-off read from the data, not from the text of the source, unless noted: active = activation above about 30%; inactive = the rest.

SMILES	D1 agonist	TRHR ag	D1 antag	TRHR PAM	D1 PAM
COc1cccc(N2CCN(C(=O)Cn3nc(C)n4c(cc5c(OC)cccc54)c3=O)CC2)c1	0	0	-1	9	0
Cc1ccc(NC(=O)COc2ccccc2CNC(C)(C)CC(C)(C)C)cc1	62*	2	-6	6	-5
CCOc1ccccc1NC1=CC(=O)CC(c2ccccc2)C1 (stereo not drawn)	4	-1	-31*	-1	3
Cc1cccc(N2CCN(Cc3nnc(-c4ccc5c(c4)OCO5)o3)CC2)c1C	-1	0	2	-4	-2
O=C(c1ccoc1)N1CCC2(CC1)Oc1ccc(Cl)cc1C(=O)C21CC(c2cccnc2)=NO1 (stereo not drawn)	5	2	-100*	-2	-9
COc1ccc(CC(=O)NC(=S)Nc2ccc(S(=O)(=O)NC(C)(C)C)cc2)cc1	16	4	-2	4	7
O=C(COc1ccccc1Cl)Nc1ccc(Cl)c(-c2nc3ccccc3o2)c1	0	1	12	4	2
COc1ccc(/C(C)=N/N=C2/NC(=O)CC(C(=O)O)S2)cc1 (stereo not drawn)	1	0	-6	-3	-4
CCOc1ccc(NC(=O)CN(C)C(=O)CCCn2c(=O)oc3ccccc32)cc1OCC	2	0	-3	38*	0
CCN(CC)S(=O)(=O)c1ccc(C)c(NC(=S)NC2CCCCC2)c1	16	2	-80*	-6	-6
Cc1cc(N/N=C/c2ccccc2Cl)nc(NCc2ccccc2)n1	6	-1	8	1	1
Cc1csc2nc(CCNS(=O)(=O)c3ccc(F)cc3)cn12	1	0	21	-4	-4
Cc1ccc(NC(=S)NC(=O)Cc2ccccc2)c(O)c1	33*	2	-10	1	0
CCCNC(=O)C1CCC(Cn2c(=O)c3sccc3n(CC(=O)NCc3cccc(OC)c3OC)c2=O)CC1 (stereo not drawn)	-2	-2	-9	12	1
CN(C(=O)C1=CC(c2ccc3c(c2)OCO3)=NS(=O)(=O)N1C)c1ccccc1	4	0	-19	5	-2
Cn1ccc2c(OCC(=O)NCc3ccccc3Cl)cccc2c1=O	4	0	x	7	1
CC(NC(=O)CN1C(=O)NC2(CCCC2)C1=O)c1ccc2ccccc2c1 (stereo not drawn)	-1	0	20	11	-11
O=C(NC1CC1)C1=C[C@@H](c2coc3ccccc3c2=O)C[C@@H](OCc2ccc(CO)cc2)O1	34*	0	4	0	5
CCc1ccc(C2C(C#N)=C(N)SC(N)=C2C#N)cc1	30*	0	-10	1	-3
COc1ccc(NC(=O)CC2C(=O)N(c3ccc(C)cc3)C(=O)N2CCc2ccccc2)cc1 (stereo not drawn)	1	-1	-37*	4	-5
CCOc1ccc(CCNC(=O)c2cc(Nc3ccc(C)cc3C)nc3ccccc23)cc1OCC	-1	1	-19	-5	-1
CCOC(=O)c1cc(OC(=O)c2cccc(C)c2)n(-c2ccccc2)n1	2	0	-3	8	-1
Cc1ccccc1CSCc1nc2ccccc2[nH]1	13	-1	-30*	-5	-9
Cc1cc2c(s1)c1cnn(Cc3ccccc3Cl)c(=O)c1n2C	1	1	14	-2	-2
CC(=O)N1c2ccc(S(=O)(=O)NCC3CCC(C(=O)NCCC(C)C)CC3)cc2CC1C (stereo not drawn)	1	0	10	-16	-6
SMILES	D1 agonist	TRHR ag	D1 antag	TRHR PAM	D1 PAM
Cc1onc(-c2ccccc2)c1C(=O)OCC(=O)Nc1cccc(Cl)c1	47*	2	2	-6	x
CC[C@H](C)[C@H](NC(=O)c1ccccc1)C(=O)NC(CC(=O)O)c1ccc(F)cc1 (stereo partly drawn)	0	0	1	2	2
COc1ccc(S(=O)(=O)N2CCN(CC(=O)Nc3cccc(OC)c3)CC2)cc1	0	0	-5	-4	2
COc1cccc(CNC(=O)CCCn2nc(C)c3c(C)n(-c4ccc(C)cc4)nc3c2=O)c1OC	3	-2	-54*!	3	-1
O=C(COc1ccc(C(=O)c2ccccc2)cc1)NCc1ccc(F)cc1	16	-1	-39*	16	-3
O=C(Nc1ccc(Cl)cc1)c1cncs1	1	-1	-47*	1	-7
COc1ccc(OC)c(CNC(=O)CCCn2ccc3cc(S(=O)(=O)N4CCCC4)ccc32)c1	4	0	-33*!	-3	-1
Cc1cccc(NC(=S)NC2CC3CCCC(C2)N3Cc2cccs2)c1 (stereo not drawn)	13	2	-89*	5	-20
CCc1c(C)sc(NC(=O)c2cc(C(C)C)on2)c1C#N	9	0	-32*	-7	3
Cn1cnc2c(=O)oc3ccc(S(=O)(=O)N4CCN(c5cccc(C(F)(F)F)c5)CC4)cc3c21	-1	0	-7	0	-3
Cc1ccccc1CC1(CO)CCCN(Cc2ccn[nH]2)C1 (stereo not drawn)	1	0	-17	-5	-4
C=C(C)CN1CCN(c2c(CCC#N)c(C)c(C#N)c3nc4ccccc4n23)CC1	-1	-1	-38*	2	-2
CC(C)NC(=O)c1sc(=S)n2c1[nH]c(=O)c1ccc(C(=O)NCCc3ccc(Cl)cc3)cc12	3	0	-59*	-9	-11
Cc1ccc(NC2=NCC(=O)N2CCc2ccccc2)cc1C	12	0	-15	1	-1
CCc1ccc(C(=O)c2cn(CC(=O)Nc3cc(OC)ccc3OC)c3ccc(Cl)cc3c2=O)cc1	1	0	33	3	4
COc1ccc(C2C(C(=O)Nc3cccnc3)=C(C)Nc3nc(SCc4ccccc4)nn32)cc1 (stereo not drawn)	-1	0	0	1	0
CCN(CCCNC(=O)CN1N=C(c2ccc(OC)cc2)CCC1=O)c1cccc(C)c1	0	-1	-40*	-6	-4
CC1CCCC(C)N1C(=O)COC(=O)CNC(=O)c1ccc(Cl)cc1Cl (stereo not drawn)	4	0	-4	34*	-5
O=C1OC2(c3ccccc31)c1cc(I)c(O)c(I)c1Oc1c2cc(I)c(O)c1I	411*	242*	-42*	-10	-1
Cn1nnc2cc(C(=O)NC(C)(C)C)ccc21	1	0	-3	2	-4
CCN(C(=O)c1sc2nc3n(c(=O)c2c1C)CCCC3)c1ccccc1F	35*	2	-37*	2	3
N=c1c2c(-c3ccccc3)c(-c3ccccc3)n(Cc3ccco3)c2ncn1Cc1ccccc1	35*	3	8	9	-1
Cc1cc(N2CCCC2)ccc1/C=C1\NC(=S)N(C)C1=O	213*	64*	-8	8	7
